Results published in PubChem BioAssay (Tox21).
Results filed as inconclusive are left out. Values without a mark were called inactive. Calls of active or inactive are those of the source. Calls follow the shape of the dose curve; as a rule, active = well fitted cell-killing curve with a large enough effect in the repeat runs; inconclusive = weak or mixed curves, or effect the other way; inactive = flat fitted curve, though single readings scatter.

assay: cAMP Responsive Elements (CRE) small molecule antagonists, cell-based qHTS assay: qHTS cell viability counter screen (AID 2060913); settings: CRE-bla HEK293T viability, CellTiter-Glo luminescence, 5 h; series mostly up to 92.4 µM; viability change, negative = cytotoxic: at the top concentration; also: nearly all actives have a fitted effect of over 40% in size
Method in brief: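 CRE-bla HEK293T cells (2,000/well, 18 h) given compound plus NKH477 0.25 uM final for 3 h at 37C; viability counter-screen by CellTiter-Glo luminescence in same wells after 30 min.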
% is scaled to controls: 0 for no effect and ±100 for the full control effect; potency is read from the fitted curve at half-maximal effect.

Row | SMILES | viability change, negative = cytotoxic | Potency
1 | CC(C)OC(C)C | 4.96% | –
2 | CC1=CCC(O)(C(C)C)CC1 (stereo not given) | -0.674% | –
3 | Cc1ncc([N+](=O)[O-])n1CC(O)CCl (stereo not given) | -0.776% [at 42.5 µM] | –
4 | CN1CCCN=C1/C=C/c1cccs1 | 16% [at 42.5 µM] | –
5 | O=C1CCCCCCCCCCCCCC1 | 5.79% | –
6 | CNC[C@H](O)c1ccc(O)c(O)c1 | – | inactive
7 | CCN(CC)CCOC(=O)C(c1ccccc1)c1ccccc1 | 3.32% [at 42.5 µM] | –
8 | Oc1c(Cl)cc(Cl)c2cccnc12 | 3.07% [at 42.5 µM] | –
9 | COC(=O)C1=C(C)NC(C)=C(C(=O)OC(C)C)C1c1cccc2nonc12 (stereo not given) | -3.93% [at 42.5 µM] | –
10 | CC/C=C\CC/C=C/C(OCC)OCC | 0.978% | –
11 | CCc1cccc(CC)c1NC(=O)CN(CC(=O)O)CC(=O)O | 0.58% [at 42.5 µM] | –
12 | COc1ccc(OC)c(Cl)c1 | 0.0713% | –
13 | COc1cc(C)nc(-n2nc(C)cc2OC)n1 | 1.88% [at 42.5 µM] | –
14 | O=C(O)C1CCC1 | 17.8% [at 42.5 µM] | –
15 | CC(C)OC(=O)C(C)(C)Oc1ccc(C(=O)c2ccc(Cl)cc2)cc1 | – | inactive
16 | COc1ccc(C(=O)CC(=O)c2ccc(C(C)(C)C)cc2)cc1 | – | inactive
17 | NNc1nnc(NN)c2ccccc12 | 1.28% [at 42.5 µM] | –
18 | O=C(CCCN1CCC(O)(c2ccc(Br)cc2)CC1)c1ccc(F)cc1 | -14.7% [at 42.5 µM] | –
19 | C/C=C\C/C=C/CCCCCCCCOC(C)=O | 4.05% | –
20 | CSc1nc(NC2CC2)nc(NC(C)(C)C)n1 | -10.2% | –
21 | COc1cc(C(=O)N2CCCCCCC2)cc(OC)c1OC | 1.54% [at 42.5 µM] | –
22 | CCOCCOCCOCCO | – | inactive
23 | CC1(C)S[C@@H]2[C@H](NC(=O)C(c3ccccc3)S(=O)(=O)O)C(=O)N2[C@H]1C(=O)O (stereo not given in full) | 1.77% [at 42.5 µM] | –
24 | S=C1NC=NC2N=CNC12 (stereo not given) | – | 3.06 µM (active)
25 | C[C@@H]1CCC[C@H](C)N1 | 4.67% [at 42.5 µM] | –
